In all, about 81,000 sequences were measured (“one-hybrid fitness for binding parS DNA”: median about -0.17, highest 2% from about 0.51 on). The sample as a whole holds a higher share of the highest values than the screen did.
B1: Caulobacter ParB omega fusion; a variant is named by its letters at X, in order, B8GW30 (parent)
chain: MESVVVGEPGMSEGRRGLGRGLSALLGEVDAAPAQAPGEQLGGSREAPIEILQRNPDQPRRTFREEDLEDLSNSIREKGVLQPILVRPSPDTAGEYQIVAGERAWRAAQRAGLKTVPIMVRELDDLAVLEIGIIENVQRADLNVLEEALSYKVLMEKFERTQENIAQTIGKSXSHVANXMRLLXLPDEVQSYLVSGELTAXHARAIAAAADPVALAKQIIEGGLSVRETEALARKAPNLSAGKSKGGRPPRVKDTDTQALESDLSSVLGLDVSIDHRGSTGTLTITYATLEQLDDLCNRLTRGI

Variants of: B1
Experiment: one-hybrid fitness for binding parS DNA (scaled: cognate 1, non-cognate 0); higher = stronger binding
Conditions: with parS DNA site
Outline: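 Bacterial one-hybrid selection in E. coli USO rpoZ- hisB- pyrF- with a HIS3 reporter carrying the site 19 bp from the promoter, screening Caulobacter ParB libraries with four specificity codons randomised (NNS). Cells grew 48 hours at 37°C on M9-minus-histidine plus 0.1 mM IPTG and 5 mM 3-AT. Plasmids before and after selection were Illumina-sequenced, three replicate libraries pooled, and variants under 10 reads dropped. Fitness is the log change in variant-to-wild-type read ratio, rescaled to cognate 1, non-cognate 0.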

one-hybrid fitness for binding parS DNA, 0.597:
RRAC

one-hybrid fitness for binding parS DNA, 0.324:
RRQM

one-hybrid fitness for binding parS DNA, 0.757:
RYIC

one-hybrid fitness for binding parS DNA, 0.901:
RYGS

one-hybrid fitness for binding parS DNA, 0.271:
RRAM

one-hybrid fitness for binding parS DNA, 0.824:
RYRS

one-hybrid fitness for binding parS DNA, 0.991:
RLFG

one-hybrid fitness for binding parS DNA, 0.635:
RYPS

one-hybrid fitness for binding parS DNA, 0.614:
RRQN

one-hybrid fitness for binding parS DNA, 0.912:
RYQS

one-hybrid fitness for binding parS DNA, 0.377:
RKYY

one-hybrid fitness for binding parS DNA, 0.978:
RYYS

one-hybrid fitness for binding parS DNA, 0.955:
RIRG

one-hybrid fitness for binding parS DNA, 0.958:
RYCS

one-hybrid fitness for binding parS DNA, 0.434:
RAPT

one-hybrid fitness for binding parS DNA, 0.384:
RYSN

one-hybrid fitness for binding parS DNA, 0.649:
RRQS

one-hybrid fitness for binding parS DNA, 0.442:
RLAN

one-hybrid fitness for binding parS DNA, 0.206:
RYLD

one-hybrid fitness for binding parS DNA, 1.03:
RAYS
RALS
RIYG

one-hybrid fitness for binding parS DNA, 0.375:
RYRN

one-hybrid fitness for binding parS DNA, 0.942:
RAIS

one-hybrid fitness for binding parS DNA, 0.911:
RYSS

one-hybrid fitness for binding parS DNA, 0.352:
RYIY

one-hybrid fitness for binding parS DNA, 0.921:
RYHS

one-hybrid fitness for binding parS DNA, 1.05:
RAWS

one-hybrid fitness for binding parS DNA, 0.265:
RIYF

one-hybrid fitness for binding parS DNA, 0.223:
RYCH

one-hybrid fitness for binding parS DNA, 0.673:
RAPS

one-hybrid fitness for binding parS DNA, 1.01:
RLAG

one-hybrid fitness for binding parS DNA, 0.301:
RAIN

one-hybrid fitness for binding parS DNA, 0.99:
RYWS

one-hybrid fitness for binding parS DNA, 0.623:
RRFT

one-hybrid fitness for binding parS DNA, 0.908:
RARS

one-hybrid fitness for binding parS DNA, 0.445:
RAYN

one-hybrid fitness for binding parS DNA, 0.419:
RARN

one-hybrid fitness for binding parS DNA, 0.421:
RYHN

one-hybrid fitness for binding parS DNA, 0.682:
RAIT

one-hybrid fitness for binding parS DNA, 0.395:
RIRN

one-hybrid fitness for binding parS DNA, 0.29:
RIRH

one-hybrid fitness for binding parS DNA, 0.477:
RYPC

one-hybrid fitness for binding parS DNA, 0.679:
RRFC

one-hybrid fitness for binding parS DNA, 0.369:
RLFM

one-hybrid fitness for binding parS DNA, 0.939:
RYIS

one-hybrid fitness for binding parS DNA, 0.986:
RYLS

one-hybrid fitness for binding parS DNA, 0.431:
RALN

one-hybrid fitness for binding parS DNA, ≤ 0.2:
RRAQ
PVDT
CRAT
RDEQ
RRAK
RRFR
RRFF
STSS
HRSN
NLCV
TTRK
RAPN
RAID
RAPP
RAYP
MHTT
SHEG
FDNL
CPKA
QTHW
PVVK
LDQC
EKET
VKMG
GMPS
RAWD
RARH
RAIP
RAWP
GPSP
PSKI
CYMT
DQPL
FLGS
RIYK
PSLL
FVQI
SSST
LRVT
AKQS
WRGT
LTAS
HNMS
RRQD
RRQP
RRQH
DHPT
RGVM
LQKG
QYAK
TQYT
RLFK
RLAD
AIYN
WEYM
NPSH
VRSD
RAIV
RPEN
CYEL
HDFT
NCIT
RYYP
RYQH
RYID
RYQD
RYIP
RYYD
RYCP
LVWD
NPHT
PSHS
DITP
NQLR
PVNW
YEPV
CIDV
MSHI
RYHD
RYSH
RYGD
RYRD
PQCT
AYIG
HGTM
RYRV
SHLR
VPHG
KAVS
RYPP
RYLH
RYPD
RYWH
PNPL
SDTR
MCER
YVVN
HTHM
APRT
VFSS
NMCG
TSPA

one-hybrid fitness for binding parS DNA, 0.408:
RYGN

one-hybrid fitness for binding parS DNA, 0.211:
RALH

one-hybrid fitness for binding parS DNA, 0.422:
RYWN

Reference: a collection of fitness landscapes (doi:10.1016/j.celrep.2020.107928)
